# From PubChem BioAssay (NCI)
# The panel holds about 83,000 compounds, 20% with a hit somewhere; the sample as a whole holds those more often.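 48-hour exposure, single concentration, 96-well plates; percent growth endpoint where 0 means no net growth. Active: below 10.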 Unmarked numbers belong to inactive results. The source made the active and inactive calls.
# Experiments:
# Assay in all cases: NCI-60 one-dose screen, 48 h (100 = growth as untreated, 0 = no growth, -100 = all killed)
# Conditions in all cases: 10 µM unless noted
# SR leukemia = test system: SR leukemia
# RPMI-8226 leukemia = test system: RPMI-8226 leukemia
# OVCAR-8 ovarian = test system: OVCAR-8 ovarian
# OVCAR-5 ovarian = test system: OVCAR-5 ovarian
# OVCAR-4 ovarian = test system: OVCAR-4 ovarian
# SK-OV-3 ovarian = test system: SK-OV-3 ovarian
# IGROV1 ovarian = test system: IGROV1 ovarian
# OVCAR-3 ovarian = test system: OVCAR-3 ovarian
# HS 578T breast = test system: HS 578T breast
# NCI/ADR-RES ovarian = test system: NCI/ADR-RES ovarian
# T-47D breast = test system: T-47D breast
# MDA-MB-435 melanoma = test system: MDA-MB-435 melanoma
# SW-620 colon = test system: SW-620 colon
# MCF7 breast = test system: MCF7 breast
# HCT-116 colon = test system: HCT-116 colon
# HCC-2998 colon = test system: HCC-2998 colon
# KM12 colon = test system: KM12 colon
# BT-549 breast = test system: BT-549 breast
Structure (SMILES),growth (SR leukemia),growth (RPMI-8226 leukemia),growth (OVCAR-8 ovarian),growth (OVCAR-5 ovarian),growth (OVCAR-4 ovarian),growth (SK-OV-3 ovarian),growth (IGROV1 ovarian),growth (OVCAR-3 ovarian),growth (HS 578T breast),growth (NCI/ADR-RES ovarian),growth (T-47D breast),growth (MDA-MB-435 melanoma),growth (SW-620 colon),growth (MCF7 breast),growth (HCT-116 colon),growth (HCC-2998 colon),growth (KM12 colon),growth (BT-549 breast)
Cc1cc(NS(=O)(=O)c2ccccc2)c(OS(=O)(=O)c2ccccc2)cc1C,94.6%,84.1%,95.1%,114%,106%,108%,122%,110%,101%,102%,109%,122%,107%,93.7%,96.1%,106%,107%,
C=CCO[C@H]1CO[C@H]2[C@@H]1OC[C@@H]2Oc1ccc(Nc2ccnc(Nc3ccc(O[C@H]4CO[C@H]5[C@@H]4OC[C@@H]5OCC=C)c(Cl)c3)n2)cc1Cl,-1.74% (active),-32.7% (active),-4.18% (active),-55.7% (active),-86.7% (active),115%,-94.1% (active),-85.5% (active),-38.6% (active),-63.6% (active),,-88.4% (active),-58.9% (active),-71.1% (active),-29.7% (active),-93.3% (active),-72.1% (active),32.7%
O=C(CCCCCCCn1cc(-c2cccnc2)nn1)Nc1ccccc1-c1ccccc1,49.2%,30.5%,20%,62.6%,41.7%,61.7%,28.3%,48.8%,66.4%,24.1%,28%,22.5%,20.6%,38.5%,0.699% (active),38.1%,29.4%,
COc1ccc(N=c2nc3sc4cc(Cl)ccc4n3c(N)c2C#N)cc1,91.2%,101%,59.3%,107%,55.6%,59.4%,80.4%,114%,34.5%,63.8%,73.7%,99.6%,81.1%,61.2%,93.7%,95.5%,24.7%,
CCOC(=O)c1ccc(-c2ccc3cc(OC)ccc3c2)nc1C,78.3%,105%,107%,95.4%,112%,98.6%,102%,106%,120%,108%,91.6%,94.3%,,93%,78.1%,101%,100%,104%
C/C(Cc1ccc(Cl)cc1)=C(/c1ccc(Cl)cc1)c1ccc(OCCN(C)C)cc1,-41.1% (active),-41.4% (active),69.2%,81.2%,40.3%,110%,56.4%,57.2%,61%,77.5%,47.9%,44.6%,-32.4% (active),11%,16.5%,1.6% (active),27.9%,103%
CN(C)c1ccc(C#Cc2c(F)cccc2Cl)cc1,94.3%,91.3%,93.2%,99.2%,72%,79%,47.2%,90.6%,94.5%,85.3%,41.8%,99.8%,,39.5%,84.8%,76.2%,85.4%,98.2%
COc1cc(NC(=O)c2cc(O)c(CC=C(C)C)c(O)c2)cc2c1O[C@]1(C)CC[C@@H](O)C(C)(C)[C@H]1C2,14.1%,-29.3% (active),54%,61.8%,51.5%,21.5%,52.5%,31.6%,13.1%,96.4%,7.15% (active),24.2%,,10.5%,23.8%,48.7%,31.1%,8.48% (active)
COc1cc2c(cc1OC)-c1ccc3cc4c(cc3c1N(CCN(C)C)C2)OCO4,1.13% (active),-41.1% (active),-24.7% (active),8.24% (active),26.7%,-21.2% (active),-31.2% (active),8.78% (active),-2.39% (active),72.3%,-12.3% (active),40%,9.79% (active),4.64% (active),-85.8% (active),26.7%,17.1%,-2.52% (active)
